Assay results as given in PubChem BioAssay (NCATS).
Inconclusive results are not listed. Values without a mark were called inactive. Active and inactive are the calls of the source. The call rests on the fitted dose curve; in most records, active means well fitted inhibition curve with a large enough effect; inconclusive means small, poorly fitted or top-dose-only effect; inactive means flat fitted curve, though single readings scatter. Square brackets hold non-standard residues; d marks the D form. Peptide text beside a SMILES is read from it.

The compounds below were run against Aldehyde dehydrogenase, mitochondrial (Homo sapiens) (UniProt P05091) (assay: qHTS for Inhibitors of the Aldehyde Dehydrogenase Family (ALDH2) Primary screen (AID 2061308;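 further: plate controls were vehicle for no effect and reference inhibitor for full effect; nearly all actives have a fitted effect of over 55% in size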)). Details: ALDH2 enzyme inhibition qHTS, 1536-well; series mostly up to 56 µM; activity change, negative = inhibition: at the top concentration.

| Compound | activity change, negative = inhibition | Potency |
| --- | --- | --- |
| CC1=C(C)C(=O)OC(C(C)C2C(O)CC3C4C5OC5C5(O)CC(OC6OC(CO)C(OC7OC(C)C(O)C(O)C7O)C(O)C6O)CC(O)C5(C)C4CCC32C)C1 (centres undefined) | 3.45% [at 16.9 µM] | – |
| CC1C(=O)CC2C3C(O)CC(C(=O)O)C12CC3(C)C (centres undefined) | 1.76% | – |
| C=C1C(OC2OCC(O)C(O)C2O)CC2C(C)(C)C(O)CCC2(C)C1CC/C(C)=C\CO (centres undefined) | 2.03% [at 28 µM] | – |
| O=C(OCC12OC1C=CC(OC(=O)c1ccccc1)C2O)c1ccccc1 (centres undefined) | 3.14% | – |
| C[C@@H]1CCC/C=C/[C@H]2CC(=O)C[C@@H]2[C@@H](O)/C=C/C(=O)O1 | -3.52% | – |
| CC(=O)N[C@H](Cc1ccc(O)cc1)C(=O)N[C@H](CCCN=C(N)N)C(=O)N[C@H](Cc1ccccc1)C(N)=O (Ac-[dY]-[dR]-[dF]-NH2) | -2.59% | – |
| O=C1OCC(c2ccccc2)=C1Cc1ccccc1 | -0.335% | – |
| C=C1C(=O)O[C@H]2[C@H]1[C@@H](OC(=O)/C(C)=C\C)C[C@]1(C)O[C@@H]1[C@H]1O[C@H]1C(=C)[C@H]2O | 0.222% | – |
| COc1cn(-c2ccc(-n3cccn3)cc2F)nc(-c2ccnn2-c2ccccc2)c1=O | -3.88% | – |
| COC(=O)C1=COC(O[C@@H]2O[C@H](CO)[C@@H](O)[C@H](O)[C@H]2O)[C@H]2[C@@H]1[C@H](OC(=O)CCc1ccc(O)cc1)C[C@]2(C)O (some centres undefined) | 6.26% [at 28 µM] | – |
| CC1CCC2(NC1)OC1CC3C4CC=C5CC(O[C@@H]6O[C@H](CO)[C@@H](O[C@@H]7O[C@@H](C)[C@H](O)[C@@H](O)[C@H]7O)[C@H](O)[C@H]6O[C@@H]6O[C@@H](C)[C@H](O)[C@@H](O)[C@H]6O)CCC5(C)C4CCC3(C)C1C2C (some centres undefined) | 7.01% [at 16.9 µM] | – |
| CC1(C)CCCC2(C)C3=C(C(=O)OC3O)C(O)CC12 (centres undefined) | 3.63% | – |
| c1ccc(-c2cnn3cc(-c4ccc(OCCN5CCOCC5)cc4)cnc23)cc1 | 4.9% | – |
| CC(=O)O[C@@]1(C)C[C@@H](O)[C@]2(O)C=CO[C@@H](O[C@@H]3O[C@H](CO)[C@@H](O)[C@H](O)[C@H]3O)[C@@H]21 | 5.89% [at 28 µM] | – |
| CC(=O)N[C@H]1[C@H](O[C@H]2CC[C@@]3(C)C(CC[C@]4(C)C3CC=C3C5CC(C)(C)CC[C@]5(C(=O)O)[C@H](O)C[C@]34C)C2(C)C)O[C@H](CO[C@@H]2OC[C@H](O)[C@H](O)[C@H]2O[C@@H]2OC[C@@H](O)[C@H](O)[C@H]2O)[C@@H](O)[C@@H]1O (some centres undefined) | 5.56% [at 16.9 µM] | – |
| COc1cccc(Cn2ncc3c4sc(S(C)=O)cc4n(C)c3c2=O)c1 (centres undefined) | – | inactive |
| C=C1CCC2C(C)(C(=O)O)CCCC2(C)C1CCC(C)CC(=O)O (centres undefined) | -16.7% | – |
| C=C(CCO)C(=O)OCC1OCC(OC(=O)C(=C)CCO[C@@H]2O[C@H](CO)[C@@H](O)[C@H](O)[C@H]2O)C(O)C1O (some centres undefined) | -3.29% [at 28 µM] | – |
| CC1C=CC2CCCCC2C1CCC1CC(O)CC(=O)O1 (centres undefined) | -5.5% | – |
| C=CC/C=C\C/C=C\CCCCCCCc1cccc(O)c1C(=O)O | -24.2% | – |

| Compound | activity change, negative = inhibition | Potency |
| --- | --- | --- |
| C/C=C(\C)C(=O)O[C@H]1C=CC(=O)O[C@H]1/C=C/[C@@H](O)[C@H](C)O | 7.92% | – |
| C/C(=C\C(=O)C[C@@]12C(=O)O[C@]3(C)CC[C@H]1C[C@H]23)C(N)=O | -26.2% | – |
| C[C@H]1[C@H](C)CC[C@]2(C(=O)O)CC[C@]3(C(=O)O)C(=CCC4[C@@]5(C)CC[C@H](O[C@@H]6O[C@H](C)[C@@H](O)[C@H](O)[C@H]6O)C(C)(C)C5CC[C@]43C)[C@H]12 (some centres undefined) | 0.872% [at 16.9 µM] | – |
| CC1(CO)CC(O)C2(C)CCC3(C)C(=CCC4C5(C=O)CCC(OC6OC(C(=O)O)C(O)C(O)C6OC6OC(C(=O)O)C(O)C(O)C6O)C(C)(C)C5CCC43C)C2C1 (centres undefined) | -6.49% [at 16.9 µM] | – |
| CCCCS(=O)(=O)N[C@@H](Cc1ccc(OCCCCC2CCNCC2)cc1)C(=O)O | -7.09% | – |
| CC(=O)NC[C@H]1CN(c2ccc(N3CCN(C(=O)CO)CC3)c(F)c2)C(=O)O1 | 3.97% | – |
| C[C@@H](Cc1cc2c(c(C(N)=O)c1)N(CCCO)CC2)NCCOc1ccccc1OCC(F)(F)F | 2.49% | – |
| O=c1cc(N2CCN(c3cccc(C(F)(F)F)c3)CC2)[nH]c(=O)n1C1CCCCC1 | -7.73% | – |
| N[C@H]1C[C@H]1c1ccc(-c2cccc(O)c2)cc1 | – | inactive |
| COC(=O)[C@H](O)[C@H]1C(C)(C)[C@H](OC(=O)C(C)C)[C@@]2(O)C(=O)[C@]1(C)C1CC[C@]3(C)C(CC(=O)O[C@H]3c3ccoc3)[C@]13O[C@@H]32 (some centres undefined) | -16.6% [at 16.9 µM] | – |
| C[C@@H]1O[C@@H](O[C@H]2[C@H](O)[C@@H](O)[C@H](O[C@H]3[C@H](O[C@H]4CC[C@@]5(C)C(=CC[C@@H]6C5CC[C@]5(C)[C@@H]7[C@H](C[C@@H]65)O[C@]5(CC[C@@](C)(CO[C@@H]6O[C@H](CO)[C@@H](O)[C@H](O)[C@H]6O)O5)[C@H]7C)C4)O[C@H](CO)[C@@H](O)[C@@H]3O)O[C@@H]2CO)[C@H](O)[C@H](O)[C@H]1O (some centres undefined) | -5% [at 16.9 µM] | – |
| COc1cc(C)c(C(=O)NC2C(C)OC(OC3CCC(C)C4C3C=C(C)C3/C(C)=C\CC/C(C)=C/C5(C)C=C(C(=O)O)C(C)CC56OC(=O)/C(=C(\O)C34C)C6=O)C(O)C2(C)O)c(O)c1 (centres undefined) | 3.57% [at 16.9 µM] | – |
| O=C(Nc1cccc([N+](=O)[O-])c1)c1cccc(S(=O)(=O)N2CCCCCC2)c1 | 6.43% | – |
| CCC(C)/C=C(C)/C=C/C1=CC2=C(Cl)C(=O)C(C)(OC(C)=O)C(=O)C2=CN1CCCC(=O)O (centres undefined) | -2.62% [at 28 µM] | – |
| C=C1CCC2[C@](C)(CCC[C@@]2(C)C=O)[C@H]1CC/C(C)=C/CO (some centres undefined) | -5.89% | – |
| C[C@]1(CO)CCC[C@]2(C)C3=C(CCC12)COC3 (some centres undefined) | -1.25% | – |
| COc1cc(C2c3cc(O)c(OC)cc3CC(CO)C2CO)ccc1O (centres undefined) | 5.13% | – |
| CC1(C)C(=O)N2c3ccccc3C(O)(CC(C(=O)O)n3cnc4ccccc4c3=O)C2N1O (centres undefined) | 0% [at 28 µM] | – |
| O=C1COC2(CCN(S(=O)(=O)c3ccc(-c4ccc5cccnc5c4)cc3)CC2)CN1C1CC1 | -3.41% | – |
